About 7,900 targets were measured; listed, in parts, are those with a hit and a random draw of the rest. About 0.6% of all pairs of compound and target were hits. Unmarked numbers belong to inactive results.
Experiments:
Experiment in all cases: log2 fold change, soluble protein after heating vs DMSO (PISA); higher = thermal stabilisation; K562 cells, 10 uM, 30 min; active = over 0.2 and 3.5 SD of the protein, either way, in both replicates (recomputed)
[1] = compound: CC1=C(C=C(C=C1)NC(=O)C2=CC(=CC=C2)C(C)(C)C#N)NC3=CC4=C(C=C3)N=CN(C4=O)C
Procedure, shortened: (§1)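 K562 cells (2×10^6 cells/mL) were treated with 10 μM compound for 30 min, and aliquots were heated for 3 min over 48°C-58°C. Pooled aliquots were extracted in PBS with 0.5% NP-40 at 4°C, and the supernatant after 21,000xg for 90 min was measured by TMTpro 16plex LC-MS/MS with channel sums equalised. Reported thermal stability, relative to control samples and from duplicates, is a log2 fold change.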

[2] = compound: CC1=C(C=C(C=C1)NC(=O)C2=CC(=CC=C2)N(C)C)NC(=O)C3=CC=C(C=C3)O
Procedure, shortened: as §1

[3] = compound: CC1=NC(=CC=C1)C2=C(N=C(N2)C(C)(C)C)C3=CC4=NC=CN=C4C=C3
Procedure, shortened: as §1

Nexturastat A = compound: CCCCN(Cc1ccc(C(=O)NO)cc1)C(=O)Nc1ccccc1 [Nexturastat A]
Procedure, shortened: as §1

vemurafenib = compound: CCCS(=O)(=O)Nc1ccc(F)c(C(=O)c2c[nH]c3ncc(-c4ccc(Cl)cc4)cc23)c1F [vemurafenib]
Procedure, shortened: as §1

[4] = compound: CCCc1cc(C)[nH]c(=O)c1CNC(=O)c1cc(-c2ccnc(N3CCN(C)CC3)c2)cc2c1cnn2C(C)C
Procedure, shortened: as §1

givinostat = compound: CCN(CC)Cc1ccc2cc(COC(=O)Nc3ccc(C(=O)NO)cc3)ccc2c1 [givinostat]
Procedure, shortened: as §1

barasertib = compound: CCN(CCCOc1ccc2c(Nc3cc(CC(=O)Nc4cccc(F)c4)[nH]n3)ncnc2c1)CCOP(=O)(O)O [barasertib]
Procedure, shortened: as §1

[5] = compound: CC[C@@H]1C(=O)N(C)c2cnc(Nc3ccc(C(=O)NC4CCN(C)CC4)cc3OC)nc2N1C1CCCC1
Procedure, shortened: as §1

[6] = compound: CC[C@H](C)N1C=C(C2=C(C=C(C=C21)C3=CN=C(C=C3)N4CCNCC4)C(=O)NCC5=C(C=C(NC5=O)C)C)C
Procedure, shortened: as §1

epoxomicin = compound: CC[C@H](C)[C@@H](C(=O)N[C@@H]([C@@H](C)O)C(=O)N[C@@H](CC(C)C)C(=O)[C@]1(CO1)C)NC(=O)[C@H]([C@@H](C)CC)N(C)C(=O)C [epoxomicin]
Procedure, shortened: as §1

[7] = compound: CCn1c(C(=O)N(C2CC2)C2CC2)cc2c3c(ncn3C)c(Nc3cc(C)n(C)n3)nc21
Procedure, shortened: as §1

[8] = compound: CN(C)CC(=O)Nc1ccc2[nH]c(=O)c3ccccc3c2c1
Procedure, shortened: as §1

rosiglitazone = compound: CN(CCOC1=CC=C(C=C1)C[C@H]2C(=O)NC(=O)S2)C3=CC=CC=N3 (racemic) [rosiglitazone]
Procedure, shortened: as §1

[9] = compound: CN1C2=C(C3=C1C(=O)N(N=C3)CC4=CC(=CC=C4)N)SC(=C2)S(=O)C
Procedure, shortened: as §1

[10] = compound: CC1=CC=C(C=C1)SC2=C3C=C(SC3=CN=C2)C(=O)N
Procedure, shortened: as §1

[11] = compound: CCCS(=O)(=O)Nc1ccc(F)c(C(=O)c2c[nH]c3ncc(Cl)cc23)c1F
Procedure, shortened: as §1

volasertib = compound: CC[C@@H]1C(=O)N(C)c2cnc(Nc3ccc(C(=O)N[C@H]4CC[C@H](N5CCN(CC6CC6)CC5)CC4)cc3OC)nc2N1C(C)C [volasertib]
Procedure, shortened: as §1

[12] = compound: CCn1cc(-c2ccnc3[nH]c(-c4cccc(CN(C)C)c4)cc23)c(-c2ccc(NC(=O)N(C)C)cc2)n1
Procedure, shortened: as §1

[13] = compound: CN1CCC(CNc2ccc3ncc(-c4cccc(OC(F)(F)F)c4)n3n2)CC1
Procedure, shortened: as §1

Sequence of UniProt Q86V48 (Q86V48 whole entry, looked up): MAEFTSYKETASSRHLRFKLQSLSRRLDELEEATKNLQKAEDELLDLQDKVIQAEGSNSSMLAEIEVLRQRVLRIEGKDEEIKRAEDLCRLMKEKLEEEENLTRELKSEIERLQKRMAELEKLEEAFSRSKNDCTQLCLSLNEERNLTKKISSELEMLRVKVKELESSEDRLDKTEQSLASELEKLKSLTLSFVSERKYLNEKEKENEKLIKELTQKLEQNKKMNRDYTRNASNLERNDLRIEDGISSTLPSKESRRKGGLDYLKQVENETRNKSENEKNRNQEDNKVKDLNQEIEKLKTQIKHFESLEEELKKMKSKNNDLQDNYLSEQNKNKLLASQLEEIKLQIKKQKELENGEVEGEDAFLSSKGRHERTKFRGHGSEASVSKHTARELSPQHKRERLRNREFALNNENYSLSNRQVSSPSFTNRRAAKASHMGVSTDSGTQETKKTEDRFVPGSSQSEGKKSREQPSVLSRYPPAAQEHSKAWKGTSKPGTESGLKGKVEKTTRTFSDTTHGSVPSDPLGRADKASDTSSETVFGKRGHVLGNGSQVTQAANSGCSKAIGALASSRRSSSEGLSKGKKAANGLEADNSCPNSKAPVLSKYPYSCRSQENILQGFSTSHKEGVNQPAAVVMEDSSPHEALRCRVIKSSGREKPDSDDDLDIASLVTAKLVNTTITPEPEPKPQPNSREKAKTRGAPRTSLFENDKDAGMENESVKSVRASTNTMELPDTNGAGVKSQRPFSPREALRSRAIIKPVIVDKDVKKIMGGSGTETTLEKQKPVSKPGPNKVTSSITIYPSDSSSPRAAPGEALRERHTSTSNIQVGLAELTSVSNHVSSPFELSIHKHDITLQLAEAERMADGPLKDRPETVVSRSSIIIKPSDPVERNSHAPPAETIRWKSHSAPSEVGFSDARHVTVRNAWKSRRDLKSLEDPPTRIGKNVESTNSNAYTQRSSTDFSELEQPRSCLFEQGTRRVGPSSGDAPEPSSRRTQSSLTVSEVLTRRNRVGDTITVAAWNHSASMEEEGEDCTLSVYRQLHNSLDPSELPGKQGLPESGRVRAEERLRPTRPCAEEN
Sequence of UniProt P43361 (P43361 whole entry, looked up): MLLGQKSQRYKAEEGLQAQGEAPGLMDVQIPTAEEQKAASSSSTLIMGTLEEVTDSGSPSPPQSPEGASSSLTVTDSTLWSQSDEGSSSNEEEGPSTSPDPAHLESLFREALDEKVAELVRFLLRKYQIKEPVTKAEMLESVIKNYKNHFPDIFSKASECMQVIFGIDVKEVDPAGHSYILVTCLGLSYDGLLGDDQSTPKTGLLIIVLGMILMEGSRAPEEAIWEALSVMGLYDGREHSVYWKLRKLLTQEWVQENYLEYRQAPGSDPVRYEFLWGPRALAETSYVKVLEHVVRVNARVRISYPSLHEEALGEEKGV
Sequence of UniProt Q16539 (Q16539 whole entry, looked up): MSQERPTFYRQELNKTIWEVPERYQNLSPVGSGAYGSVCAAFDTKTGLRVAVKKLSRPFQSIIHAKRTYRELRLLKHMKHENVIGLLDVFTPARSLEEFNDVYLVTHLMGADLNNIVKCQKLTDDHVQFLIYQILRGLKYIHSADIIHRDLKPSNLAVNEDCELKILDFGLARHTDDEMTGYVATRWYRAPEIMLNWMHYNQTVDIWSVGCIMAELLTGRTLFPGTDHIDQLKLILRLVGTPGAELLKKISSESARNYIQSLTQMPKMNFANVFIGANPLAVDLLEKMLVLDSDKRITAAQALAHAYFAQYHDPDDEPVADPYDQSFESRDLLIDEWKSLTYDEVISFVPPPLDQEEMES
Sequence of UniProt P13473 (P13473 whole entry, looked up): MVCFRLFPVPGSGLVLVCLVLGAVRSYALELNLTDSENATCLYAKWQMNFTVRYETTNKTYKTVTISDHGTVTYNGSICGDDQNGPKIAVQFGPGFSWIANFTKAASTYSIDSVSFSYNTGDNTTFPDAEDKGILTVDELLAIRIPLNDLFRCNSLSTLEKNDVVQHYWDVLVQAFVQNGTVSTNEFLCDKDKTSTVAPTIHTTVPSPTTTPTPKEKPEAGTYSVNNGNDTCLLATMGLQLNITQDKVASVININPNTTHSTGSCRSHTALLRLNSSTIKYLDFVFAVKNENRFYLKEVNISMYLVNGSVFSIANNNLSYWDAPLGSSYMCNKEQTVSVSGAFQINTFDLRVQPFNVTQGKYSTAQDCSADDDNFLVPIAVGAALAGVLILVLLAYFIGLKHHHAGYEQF
Sequence of UniProt P55082 (P55082 whole entry, looked up): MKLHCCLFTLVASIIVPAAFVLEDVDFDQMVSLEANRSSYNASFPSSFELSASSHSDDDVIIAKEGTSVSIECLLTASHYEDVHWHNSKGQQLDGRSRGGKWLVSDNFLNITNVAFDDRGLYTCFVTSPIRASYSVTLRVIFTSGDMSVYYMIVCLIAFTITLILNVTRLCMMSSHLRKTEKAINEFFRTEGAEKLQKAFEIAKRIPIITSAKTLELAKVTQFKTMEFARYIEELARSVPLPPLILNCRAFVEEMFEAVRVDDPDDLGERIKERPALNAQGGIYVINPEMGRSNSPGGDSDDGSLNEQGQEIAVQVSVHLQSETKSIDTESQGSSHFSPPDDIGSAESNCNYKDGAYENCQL
Sequence of UniProt P24592 (P24592 whole entry, looked up): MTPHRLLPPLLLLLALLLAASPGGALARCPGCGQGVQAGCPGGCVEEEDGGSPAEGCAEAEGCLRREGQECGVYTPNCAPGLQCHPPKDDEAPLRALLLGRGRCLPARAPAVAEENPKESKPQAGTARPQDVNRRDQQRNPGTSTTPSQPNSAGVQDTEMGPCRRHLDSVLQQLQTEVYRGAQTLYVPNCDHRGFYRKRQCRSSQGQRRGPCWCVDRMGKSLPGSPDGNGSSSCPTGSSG
Sequence of UniProt P28300 (P28300 whole entry, looked up): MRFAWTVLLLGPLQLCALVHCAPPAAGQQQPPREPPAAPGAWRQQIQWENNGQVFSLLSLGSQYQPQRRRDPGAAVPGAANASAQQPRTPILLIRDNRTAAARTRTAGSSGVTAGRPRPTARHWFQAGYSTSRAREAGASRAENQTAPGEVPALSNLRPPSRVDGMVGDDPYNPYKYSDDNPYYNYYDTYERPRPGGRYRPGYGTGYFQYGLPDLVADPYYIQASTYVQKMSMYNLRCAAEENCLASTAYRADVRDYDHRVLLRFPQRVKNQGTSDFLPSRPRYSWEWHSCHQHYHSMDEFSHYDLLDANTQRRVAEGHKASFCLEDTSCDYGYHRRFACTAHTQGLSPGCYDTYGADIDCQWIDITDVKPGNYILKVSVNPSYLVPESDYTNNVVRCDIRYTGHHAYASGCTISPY
Sequence of UniProt Q15528 (Q15528 whole entry, looked up): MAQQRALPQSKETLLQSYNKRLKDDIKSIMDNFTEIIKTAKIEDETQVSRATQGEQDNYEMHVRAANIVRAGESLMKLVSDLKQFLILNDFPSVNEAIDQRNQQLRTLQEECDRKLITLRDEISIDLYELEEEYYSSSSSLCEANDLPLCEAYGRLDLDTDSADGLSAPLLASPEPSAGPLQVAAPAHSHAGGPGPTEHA
Sequence of UniProt Q5SW96 (Q5SW96 whole entry, looked up): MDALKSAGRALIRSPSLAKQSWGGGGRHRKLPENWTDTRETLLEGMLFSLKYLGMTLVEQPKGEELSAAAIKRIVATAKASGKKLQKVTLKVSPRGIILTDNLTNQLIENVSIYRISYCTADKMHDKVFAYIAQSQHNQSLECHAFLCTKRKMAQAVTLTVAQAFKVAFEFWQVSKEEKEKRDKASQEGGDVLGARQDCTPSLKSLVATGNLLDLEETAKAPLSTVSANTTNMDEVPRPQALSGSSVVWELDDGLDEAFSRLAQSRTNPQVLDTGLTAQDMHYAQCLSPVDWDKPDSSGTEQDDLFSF
Sequence of UniProt Q92551 (Q92551 whole entry, looked up): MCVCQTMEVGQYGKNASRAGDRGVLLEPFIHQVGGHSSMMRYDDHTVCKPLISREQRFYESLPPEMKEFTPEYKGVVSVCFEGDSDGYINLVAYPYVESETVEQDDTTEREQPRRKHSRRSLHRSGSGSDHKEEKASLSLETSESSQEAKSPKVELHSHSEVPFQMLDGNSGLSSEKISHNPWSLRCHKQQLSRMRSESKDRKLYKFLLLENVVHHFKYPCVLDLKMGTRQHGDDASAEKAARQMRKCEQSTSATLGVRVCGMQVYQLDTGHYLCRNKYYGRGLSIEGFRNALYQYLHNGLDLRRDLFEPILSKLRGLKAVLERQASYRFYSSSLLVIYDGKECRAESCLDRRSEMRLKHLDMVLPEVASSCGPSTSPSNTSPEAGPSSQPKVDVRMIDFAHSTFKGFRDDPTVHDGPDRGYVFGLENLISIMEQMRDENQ
Sequence of UniProt Q86UD3 (Q86UD3 whole entry, looked up): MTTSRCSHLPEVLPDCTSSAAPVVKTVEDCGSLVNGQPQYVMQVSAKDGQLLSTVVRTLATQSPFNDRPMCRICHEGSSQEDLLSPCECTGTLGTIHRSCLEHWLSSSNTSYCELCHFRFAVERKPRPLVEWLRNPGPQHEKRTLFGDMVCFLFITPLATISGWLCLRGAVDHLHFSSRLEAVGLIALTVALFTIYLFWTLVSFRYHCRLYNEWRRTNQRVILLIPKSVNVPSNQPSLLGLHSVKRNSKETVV
Sequence of UniProt O60291 (O60291 whole entry, looked up): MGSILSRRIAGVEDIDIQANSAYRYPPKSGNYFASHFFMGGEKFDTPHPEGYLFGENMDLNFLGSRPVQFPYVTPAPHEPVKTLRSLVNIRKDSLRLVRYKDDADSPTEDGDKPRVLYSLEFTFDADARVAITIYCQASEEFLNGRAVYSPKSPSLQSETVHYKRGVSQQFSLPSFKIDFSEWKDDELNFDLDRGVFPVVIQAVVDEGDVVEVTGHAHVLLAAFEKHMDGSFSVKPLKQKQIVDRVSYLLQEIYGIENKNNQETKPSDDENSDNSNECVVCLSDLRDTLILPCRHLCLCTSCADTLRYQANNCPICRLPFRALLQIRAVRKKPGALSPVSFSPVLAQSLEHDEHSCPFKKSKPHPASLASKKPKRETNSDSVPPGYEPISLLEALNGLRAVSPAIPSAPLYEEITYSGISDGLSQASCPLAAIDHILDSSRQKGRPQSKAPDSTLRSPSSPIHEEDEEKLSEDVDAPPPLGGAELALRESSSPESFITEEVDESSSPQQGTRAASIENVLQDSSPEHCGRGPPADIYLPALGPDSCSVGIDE

Target	log2 fold change [1]	log2 fold change [2]	log2 fold change [3]	log2 fold change (Nexturastat A)	log2 fold change (vemurafenib)	log2 fold change [4]	log2 fold change (givinostat)	log2 fold change (barasertib)	log2 fold change [5]	log2 fold change [6]	log2 fold change (epoxomicin)	log2 fold change [7]	log2 fold change [8]	log2 fold change (rosiglitazone)	log2 fold change [9]	log2 fold change [10]	log2 fold change [11]	log2 fold change (volasertib)	log2 fold change [12]	log2 fold change [13]
MED22 (UniProt Q15528)	-0.023	0.034	0.015	-0.033	0.043	0.014	0.117	0.028	0.133	0.097	0.02	0.134	-0.019	0.076	-0.043					
KIF3B (UniProt O15066)	-0.082	0.05	-0.042	0.097	0.018	-0.019	0.067	-0.062	0.156		-0.134	-0.204	-0.078	0.106	-0.052	-0.022	0.017	-0.009	0.159	0.378 (active)
IP6K1 (UniProt Q92551)	0.443	0.022		0.232		0.068	-0.008	0.259	0.127		0	-0.253		0.091	0.147		-0.015	-0.176	0.028	-0.052
MAPK14 (UniProt Q16539)	1.62 (active)	0.615	0.022		0.059	0.002	0.03	-0.029	-0.065	-0.067		0.088	0.052	0.067	-0.231	0.111	0.339	-0.516	0.03	-0.03
LUZP1 (UniProt Q86V48)	-0.128	0.136	-0.182	0.184	0.05	-0.029	0.031	-0.062		-0.026	-0.22	0.09	0.035	0.026	0.026	-0.005	-0.091	-0.021	0.026	-0.039
MARCHF3 (UniProt Q86UD3)	0.001			0.081				0.025	0.116	0.018	0.036			0.093		-0.008	-0.01	0.011		
MFAP3 (UniProt P55082)	0.038			0.11	-0.115			0.05			-0.054		-0.118	0.046	-0.008					
MAGED1 isoform 2 (UniProt Q9Y5V3)	0.003			0.608 (active)	-0.236		0.006			-0.01	-0.053	0.01	0.012		0.399	0.1	0.198	-0.306		
KIZ (UniProt Q2M2Z5)		0.057	-0.068						0.104							0.003	-0.181	0.262	-0.202	-0.399
LRRCC1 (UniProt Q9C099)		0.039													0.281					
MGRN1 isoform 2 (UniProt O60291)		-0.059	-0.02				0.012	0				0.071		0.014		0.021	-0.307	-0.115	-0.072	-0.07
MFSD12 isoform 3 (UniProt Q6NUT3)	0.115						-0.022		-0.005			0.077			0.075				-0.006	-0.305
LAMP2 isoform 2 (UniProt P13473)			0.003	-0.015	-0.082	-0.071	-0.158	0	-0.137	-0.078	-0.016	0.028	0.012	-0.035	-0.112	-0.07	-0.093	-0.081	-0.01	-0.485 (active)
IGFBP6 (UniProt P24592)		0.03			0.189								-0.186		0.107					
LDLRAP1 (UniProt Q5SW96)		-0.028	-0.102				0.284	0.146				-0.045		-0.023						
MAGEA8 (UniProt P43361)		0.009	0.072		0.031		0.034	-0.123	-0.096	-0.075		-0.063	-0.003	0.036	0.038	0.02	0.197	-0.386	0.252	-0.07
KXD1 (UniProt Q9BQD3)		-0.025		-0.223	0.092	0.072	0.094	-0.021	-0.154		-0.077	-0.033	0.062	0.047	0.011	0	0.059	-0.035	0.041	-0.096
LOX (UniProt P28300)						-0.269	0.087	-0.129		-0.191		-0.028		0.072						
